Screens: PubChem BioAssay, National Center for Advancing Translational Sciences (NCATS)
GCN5L2 inh-1: inhibitors of human GCN5L2 histone acetyltransferase; Q92830; GCN5L2 HAT assay, ThioGlo1 CoA-SH fluorescence; Potency, µM (series often up to 58.9 µM), actives largely listed as inhibitors; 390,000 tested, 0.21% active; AID 504327
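GCN5L2 (20nM final) in 50mM HEPES, 0.1mM EDTA pH 7.5, 0.01% Tween-20 was preincubated 15 min at room temperature with compound, then given ThioGlo1 (50uM), H3(1-25) peptide (75uM) and acetyl-CoA (70uM); CoA-thiol fluorescence (Ex340/Em540) was read at 0 and 20 min.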
RECQ1 helicase: blocks DNA unwinding by human RECQ1 | P46063 | RECQ1 DNA unwinding, red fluorescence kinetic read | Potency, µM (top dose mostly 57.3 µM), actives largely listed as inhibitors | 240,000 tested, 0.54% active; note: nearly all actives have a fitted effect of over 30% in size
Target sequence (P46063 whole entry, looked up): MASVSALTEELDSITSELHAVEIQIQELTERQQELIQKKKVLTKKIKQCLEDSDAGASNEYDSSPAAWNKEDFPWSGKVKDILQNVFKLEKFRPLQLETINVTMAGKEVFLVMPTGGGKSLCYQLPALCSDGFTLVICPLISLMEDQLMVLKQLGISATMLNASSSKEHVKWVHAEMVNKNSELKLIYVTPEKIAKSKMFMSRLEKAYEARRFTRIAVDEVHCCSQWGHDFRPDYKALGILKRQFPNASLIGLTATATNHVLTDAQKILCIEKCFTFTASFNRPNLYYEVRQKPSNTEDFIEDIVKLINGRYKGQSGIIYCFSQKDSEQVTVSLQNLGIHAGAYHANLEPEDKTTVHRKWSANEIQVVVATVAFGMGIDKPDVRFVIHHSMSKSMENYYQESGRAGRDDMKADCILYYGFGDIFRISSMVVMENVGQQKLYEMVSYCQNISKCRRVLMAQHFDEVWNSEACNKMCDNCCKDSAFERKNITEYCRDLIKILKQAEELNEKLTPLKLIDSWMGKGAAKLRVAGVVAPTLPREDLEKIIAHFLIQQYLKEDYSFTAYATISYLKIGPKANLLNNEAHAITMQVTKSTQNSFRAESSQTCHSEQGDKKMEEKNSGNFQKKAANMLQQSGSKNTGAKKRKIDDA
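RECQ1T1 50 nM; forked duplex (20 bp + 30-nt ss tails) 200 nM, ATP 2 mM final; pH 8.0, 2 mM MgCl2, 2.5 ug/ml poly(dI-dC); 15 min compound preincubation; discontinuous kinetic read over 2 h at RT.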
APE1 inh: inhibitors of human APE1 endonuclease. P27695. recombinant APE1, TAMRA/BHQ-2 abasic DNA cleavage fluorescence. Potency, µM (doses to about 65.8 µM), most hits filed as inhibitors. 350,000 tested, 0.35% active. AID 2517; note: nearly all actives have a fitted effect of over 55% in size
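0.75 nM APE1 + cpd, 15 min RT; start w/ 50 nM TAMRA/BHQ-2 THF-abasic dsDNA; kinetic fluor 525/598 nm ×3 reads @60 s; Δ(read3−read1); normalized to DMSO and NSC13755 control wells.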
BLM helicase inh: Bloom syndrome helicase (human) inhibition; P54132; recombinant BLM DNA unwinding, fluorescence dequenching; Potency, µM (titrated, usually from 56.1 µM), usual class: inhibitors; 350,000 tested, 0.2% active; AID 2528; note: nearly all actives have a fitted effect of over 35% in size
TDP1 inh: blocks human tyrosyl-DNA phosphodiesterase 1; 350,000 tested, 0.28% active; Potency, µM (series often up to 130 µM), most hits filed as inhibitors; AID 485290; Q9NUW8; recombinant TDP1, AlphaScreen DNA substrate cleavage; note: nearly all actives have a fitted effect of over 40% in size
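Compounds were preincubated with Tdp1 (1 nM final) for 15 min at room temperature before substrate (15 nM final) started a 5 min reaction; beads (10 ug/ml final) were then added for 10 min before AlphaScreen detection.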
JMJD2E inh: inhibitors of human JMJD2E histone demethylase | B2RXH2 | JMJD2E catalytic domain, FDH-coupled NADH fluorescence (FDH is formaldehyde dehydrogenase) | Potency, µM (top dose mostly 57.1 µM), actives largely listed as inhibitors | 230,000 tested, 1.6% active; active = well fitted inhibition curve with a large enough effect, not every such curve was filed as active; inconclusive = small, poorly fitted or top-dose-only effect, or another doubt; inactive = no such curve, though single readings can be large or run the other way; note: nearly all actives have a fitted effect of over 50% in size
GCN5L2 inh-2: human KAT2A HAT inhibition, hit confirmation; 140 tested, 70% active; GCN5L2 HAT, ThioGlo1 CoA fluorescence, 20 min; shares compounds with GCN5L2 inh-1; Potency, µM, usual class: inhibitors
A number is an active result; i = inactive; ? = inconclusive; nt = no result shown; [ ] = another dose, or the depositor's remark. Only a selection was taken, and hits are over-represented in it overall. Unless noted, calls come from the whole dose curve; as a rule, active = well fitted curve in the direction sought with a large enough effect; inconclusive = small, poorly fitted or top-dose-only effect, or another doubt; inactive = no such curve, though single readings can be large; an effect the other way counts as inactive or inconclusive.

SMILES	GCN5L2 inh-1	RECQ1 helicase	APE1 inh	BLM helicase inh	TDP1 inh	JMJD2E inh	GCN5L2 inh-2
Cc1ccc([C@H]2C(C(=O)O)=CC[C@@H](c3ccc(Cl)cc3)N2S(=O)(=O)c2ccc(C)cc2)cc1	14µM	nt	i	nt	i	nt	?
Cc1nc2ccc(NC(=O)c3cc([N+](=O)[O-])cc([N+](=O)[O-])c3Cl)cc2s1	?	i	i	i	i	i	8.13
NC(=O)c1ccc[n+]([C@@H]2O[C@H](COP(=O)([O-])OP(=O)(O)OC[C@H]3O[C@@H](n4cnc5c(N)ncnc54)[C@H](O)[C@@H]3O)[C@@H](O)[C@H]2O)c1	nt	nt	i	nt	nt	nt	nt
Cc1cc(O)c2c(c1O)C(=O)c1c(O)cc(C)c(O)c1C2=O	i	i	?	i	i	?	nt
CCC(C)Sc1ccc(-c2nc3ccc(C)cn3c2NC2CCCCC2)cc1 (stereo unspecified)	20µM	nt	i	nt	nt	nt	?
O=C1C=CC(=O)C(C2=C3C(=O)N(CCc4ccccc4)CC(=O)N3CCC2)=C1	14µM	i	i	i	i	?	18
C[C@H](NC(=O)N1CCc2nc(-c3ccccc3)c3c(c2C1)CO[C@@H](C)C3)c1ccccc1	nt	i[11.5 µM]	i[12.4 µM]	i[12.4 µM]	i[21 µM]	i[11.4 µM]	nt
Cc1cc(N2C(=O)C(O)=C(C(=O)c3cc4ccccc4o3)C2c2cccc(Br)c2)no1 (stereo unspecified)	?	nt	i	i	i	nt	?
O=C(OCC#CCSc1nnc(-c2cccc3ccccc23)o1)c1ccc(SC(F)(F)F)cc1	nt	nt	nt	nt	i	nt	nt
CC(C)[C@H](NC(=O)[C@@H]1CSC2c3ccccc3C(=O)N21)C(=O)NCc1ccco1 (stereo partly specified)	i	nt	i	i	i	nt	nt
CSc1ccccc1C(=O)Nc1ncn[nH]1	35µM	nt	i	i	i	nt	32
COc1cc(N=c2ssnc2Cl)cc(OC)c1OC	10µM	i	i	i	i	18µM	3.6
CC[C@H](C)[C@H](NC(=O)[C@H](Cc1cnc[nH]1)NC(=O)[C@@H](NC(=O)[C@H](CCCNC(=N)N)NC(=O)[C@H](CCCCN)NC(=O)[C@H](CCCNC(=N)N)NC(=O)[C@H](CCCCN)NC(=O)[C@@H](N)CC(N)=O)[C@@H](C)CC)C(=O)NCC(=O)N1CCC[C@H]1C(=O)NCC(=O)N[C@@H](CCCNC(=N)N)C(=O)N[C@@H](C)C(=O)N[C@@H](Cc1ccccc1)C(=O)N[C@@H](Cc1ccc(O)cc1)C(=O)N[C@H](C(=O)N[C@H](C(=O)N[C@@H](CCCCN)C(=O)N[C@@H](CC(N)=O)C(=O)N[C@H](C(=O)N[C@H](C(=O)NCC(=O)N[C@H](C(=O)N[C@H](C(=O)N[C@@H](CS)C(=O)O)[C@@H](C)CC)[C@@H](C)O)[C@@H](C)CC)[C@@H](C)CC)[C@@H](C)O)[C@@H](C)O	i	i	i	i	i	nt	nt
CC(=O)NC(=S)Nc1sc2c(c1C(N)=O)CCC(C)C2 (stereo unspecified)	20µM	i	i	i	i	i	32
O=C1OC(c2ccccc2)(c2ccccc2)N2CCN(C(=O)NCc3ccc(F)cc3)CC12 (stereo unspecified)	nt	nt	nt	nt	i	nt	nt
Cc1nc2ccc(NC(=O)c3ccc(Cl)c([N+](=O)[O-])c3)cc2s1	i	i	i	i	i	i	nt
CCn1c(=O)[nH]c2ccccc21	i	i	i	i	i	i	nt
N#Cc1ccccc1COC(=O)c1ccc2c(c1)OCO2	i	nt	i	nt	i	nt	nt
COc1ccc(C(=O)N/N=C/c2ccc3cccc(OCc4ccccc4)c3n2)cc1	?	i	i	i	i	?	23
CC(=O)c1ccc(-c2nc3ccccc3n2C)o1	?	i	i	i	i	?	18
O=S(=O)(c1ccccc1)N1N=C(c2cccs2)CC1c1ccc(F)cc1 (stereo unspecified)	i	i	i	i	i	i	nt
CCOC(=O)c1sc(NC(=O)CSc2nnc(Cc3ccccc3)o2)c(C#N)c1C	?	i	i	i	i	i	10.2
Nc1ccc(-c2nc3cc(N)ccc3n2CCO)cc1	?	i	i	i	nt	?	18
Cc1ccc2c3c(cccc13)-c1ccccc1C2=O	i	i	i	i	i	?	nt
Cc1csc(NC(=O)c2ccco2)n1	i	i	i	i	i	i	nt
O=C(CSc1nc2ccccc2s1)Nc1cc(C(=O)O)cc(C(=O)O)c1	20µM	i	i	i	i	i	?
CCCNC(=O)c1ccc2c(=O)c(O)c(-c3ccsc3)[nH]c2c1	32µM	i	i	i	i	?	16
O=C(NCC1CCCO1)C(c1cccs1)N(Cc1ccccc1)C(=O)c1ccc(-c2ccccc2)[nH]1 (stereo unspecified)	i	i	i	i	i	?	nt
COc1ccc(/C=C2\SC(=S)N(C(Cc3ccccc3)C(=O)O)C2=O)cc1 (stereo unspecified)	i	i	i	i	i	i	nt
